Results filed as inconclusive are left out. Activity calls are given as the source filed them. The call rests on the fitted dose curve; in most records, active means well fitted inhibition curve with a large enough effect; inconclusive means small, poorly fitted or top-dose-only effect, or effect the other way; inactive means flat fitted curve, though single readings scatter.
Assay: qHTS for Inhibitors of Plasmodium falciparum (CP250) proliferation (AID 504320)
Settings: P. falciparum CP250 in erythrocytes, SYBR Green DNA, 72 h; series mostly up to 6.7 µM; activity change, negative = inhibition: at the top concentration
Description: Plasmodium falciparum is a virulent malarial parasite that kills 1-2 million people worldwide each year. Malaria not only inflicts tremendous suffering and morbidity on the human population, but has dramatically influenced the course of civilization with profound sociological and economic implications (Shah, S. 2010). Transmitted by mosquitoes, the sporozoite form of the parasite enters the blood stream to infect hepatocytes, where they become merozoites that infect red blood cells (erythrocytes). Within erythrocytes, merozoites begin a […] cycle of growth and division, after which the parasite is released to infect new red blood cells. Gametocytes, which form within erythrocytes as well, circulate in the bloodstream and are ingested by the mosquito, thereby completing the life cycle (see CDC website). To profile malarial lines for differential chemical responses and to identify inhibitors of malarial growth, an assay that measures P. falciparum growth and replication within erythrocytes was employed. This assay uses a DNA binding fluorescent dye (SYBR Green) to detect parasite DNA following cell lysis. Because mature erythrocytes lack DNA, only Plasmodium-derived DNA is detected. The P. falciparum line cp250, derived from a malarial isolate from Cambodia, (Mu, J., et al. 2010) was added to the panel of lines, Dd2, HB3, 7G8 and GB4 in this study. Laboratory of Assay Development and Screening Technology [ADST] and NIH Chemical Genomics Center [NCGC] Boston University, Chemistry Department, Center for Chemical Methodology and Library Development [CMLD-BU] NIH National Institute of Allergy and Infectious Diseases [NIAID]
ADST Assay Protocol Summary: The 1536-well SYBR Green viability assay was based on the method of Bennett et al (2004) and described previously in 1536-well format (Yuan J., et al. 2009). For screening 3 ul culture medium was dispensed into 1536 well black clear bottom plates (Aurora Biotechnologies) using a Multidrop Combi (Thermo Fisher Scientific Inc.), 23 nL compounds in DMSO were added by a pin transfer (Cleveland, P.H. and Koutz, P.J, 2005) using a pin tool-based delivery system (Kalypsys), and 5 ul of erythrocytes infected with P. falciparum one of five lines (cp250, Dd2, HB3, 7G8 or GB4, 0.3% parasitemia, 2.5% hematocrit final concentration) were added. The plates were incubated at 37C in a humidified incubator in 5% CO2 for 72 h, and 2 ul lysis buffer (20 mM Tris HCl, 10 mM EDTA, 0.16% saponin, 1.6% triton X, 10X SYBR Green I (supplied as 10,000X final concentration by Invitrogen) was added to each well. The plates were mixed for 25 sec with gentle shaking and incubated overnight at room temperature in the dark. The following morning, fluorescence intensity at 485(14) nm excitation and 535(25) nm emission wavelengths was measured on an EnVision (Perkin Elmer) plate reader. Plate reads were normalized relative to the control inhibitor (0.29 uM artemisinin) and vehicle (DMSO) wells present on each plate and then corrected by an algorithm using vehicle-only control plates at the beginning and end of the compound plate stack. References Shah, S. (2010). The Fever: how malaria has ruled humankind for 500,000 years. New York, Sarah Crichton Books. CDC web site, http://www.cdc.gov/malaria/about/biology/index.html Mu, J., Myers, R.A., Jiang, H., Liu, S., Ricklefs, S., Waisberg, M., Chotivanich, K., Wilairatana, P., Krudsood, S., White, N.J., et Plasmodium falciparum genome-wide scans for positive selection, recombination hot spots and resistance to antimalarial drugs Nature Genetics 2010, 42, pp 268-271 Bennett TN, Paguio, M., Gligorijevic, B., Seudieu, C., Kosar, A. D., Davidson, E., and Roepe, P. D. Novel, rapid, and inexpensive cell-based quantification of antimalarial drug efficacy Antimicrobial Agents Chemother. 2004, 48(5): pp 1807-10 Yuan J, Johnson RL, Huang RL, Wichterman J, Jiang HY, Hayton K, Fidock DA, Wellems TE, Inglese J, Austin CP, Su XZ. […]

Potency, inactive:
COC(=O)CCCC1=CC2=CC(=O)C(C)(OC(=O)c3cccs3)C(=O)C2=CN1c1ccccc1 (stereo not given), COc1cccc(CC(=O)N2CCc3nc(-c4ccccc4)c4c(c3C2)CO[C@@H](C)C4)c1, C=CCN1c2ccccc2[C@]23C[C@@H](C(=O)OC)N(C(=O)CC(C)C)C2=NC(C(=O)OC)=C(C(=O)OC)[C@H]13, COC(=O)CC1c2ccccc2C=C(C)N1C(=O)OC (stereo not given), CC[C@@H](C)CN1C(=O)N[C@@H](CCc2ccccc2)C(C(C)=O)=C1C, COC(=O)CCCC1=CC2=CC(=O)C(C)(OC(=O)c3cccs3)C(=O)C2=CN1CCCCO (stereo not given), CCCCC1=CC2=C(c3ccco3)C(=O)C(C)(OC(=O)c3ccc(OC)cc3)C(=O)C2=CN1CCCCO (stereo not given), C=CC1=C2C=C(C3CC3)N(CCCCO)C=C2C(=O)C(C)(OC(=O)c2ccco2)C1=O (stereo not given)

Activity change, negative = inhibition, inactive:
CCN1C(=O)N[C@@H](c2cccc(C(F)(F)F)c2)[C@H](C(=O)OC)[C@H]1C -1.37%, COC(=O)C1=C(C(=O)OC)[C@@H]2N(C)c3ccccc3[C@@]23C[C@@H](C(=O)OC)N(C(=O)COCc2ccccc2)C3=N1 -1.3%, COCCN1C(=O)N[C@@H](c2cccc(C(F)(F)F)c2)C(C(=O)OC)=C1C -6.16%, CCOC(=O)CN1C(=O)N[C@@H](c2cccs2)C(C(C)=O)=C1C 1.62%, CCN1C(=O)N[C@@H](c2ccccc2)C(C(=O)OC)=C1C 1.54%, COCCN1C=C2C(=O)C(C)(OC(=O)CCC(=O)OC)C(=O)C(Br)=C2C=C1c1ccc(OC)cc1 (stereo not given) -4.25%, CC#CCN1c2ccccc2[C@]23C[C@@H](C(=O)OC)N=C2NC(C(=O)OC)=C(C(=O)OC)[C@H]13 1.77%, COC(=O)C1=C(C(=O)OC)[C@@H]2N(C)c3ccccc3[C@@]23C[C@@H](C(=O)OC)N(S(=O)(=O)c2ccc(C)cc2)C3=N1 5.41%, COC(=O)CCCC1=CC2=CC(=O)C(C)(OC(=O)c3cccs3)C(=O)C2=CN1c1cccc(C#N)c1 (stereo not given) 1.39%, COC/C=C/C1=CC2=CC(=O)C(C)(OC(=O)c3cnc4ccccc4n3)C(=O)C2=CN1c1ccc(CO)cc1 (stereo not given) -0.552%, COC(=O)CCC(=O)OC1(C)C(=O)C2=CN(CCc3ccccn3)C(c3ccc(OC)cc3)=CC2=C(Br)C1=O (stereo not given) 2.41%, CCN1C(=O)N[C@@H](c2ccco2)C(C(=O)OC)=C1C 1.18%, CC1(OC(=O)CCc2ccccc2)C(=O)C=C2C=C(c3ccc(C#N)cc3)N(CCc3ccccn3)C=C2C1=O (stereo not given) 0.874%, COC(=O)N[C@@H](c1cccc(C)c1)[C@]1(C(C)=O)CCCC1=O 2.12%, CCCCc1nc2c(c3c1C[C@H](C)OC3)CN(C(=O)N[C@@H](C)c1ccccc1)CC2 3.57%, CCCCC1=CC2=CC(=O)C(C)(OC(=O)CC)C(=O)C2=CN1c1cccc(C#N)c1 (stereo not given) -1.34%, COC(=O)CCC(=O)OC1(C)C(=O)C2=CN(Cc3ccccc3)C(c3ccc(OC)cc3)=CC2=C(Br)C1=O (stereo not given) 4.68%, CCCCC1=CC2=CC(=O)C(C)(OC(=O)CC)C(=O)C2=CN1CCCOC(C)C (stereo not given) 4.07%, CC1(OC(=O)CCc2ccccc2)C(=O)C=C2C=C3CCCN3C=C2C1=O (stereo not given) 3.44%, COC/C=C/C1=CC2=CC(=O)C(C)(OC(=O)c3cnc4ccccc4n3)C(=O)C2=CN1CC1CC1 (stereo not given) 4.77%, C=CCOC(=O)N[C@@H](c1ccc(Br)cc1)C(C(C)=O)C(C)=O -0.232%, COC(=O)CCCC1=CC2=CC(=O)C(C)(OC(=O)c3cccs3)C(=O)C2=CN1Cc1ccc2c(c1)OCO2 (stereo not given) 0.0446%, COC(=O)C1=C(C(=O)OC)[C@@H]2N(C)c3ccccc3[C@@]23C[C@@H](C(=O)OC)N(C(=O)C2CCC2)C3=N1 -0.256%, COC(=O)N[C@H](C(C(=O)OC)=C(C)NCc1ccccc1)c1cccc(F)c1 0.0633%, CC1(OC(=O)c2cnc3ccccc3n2)C(=O)C=C2C=C3CCCN3C=C2C1=O (stereo not given) 7.78%, COC(=O)C1=C(C(=O)OC)[C@@H]2N(Cc3ccccc3)c3ccccc3[C@@]23C[C@@H](C(=O)OC)N(C(C)=O)C3=N1 1.36%, C=C(C(C)=O)C(O)C=Cc1ccco1 (stereo not given) 6.01%, COC(=O)CCC(=O)OC1(C)C(=O)C=C2C=C(C3CC3)N(Cc3ccccc3)C=C2C1=O (stereo not given) 1.62%, COC(=O)C1=C(C(=O)OC)[C@@H]2N(C)c3ccc(OC)cc3[C@@]23C[C@@H](C(=O)OC)N(C(=O)COCc2ccccc2)C3=N1 -0.039%, COC/C=C/C1=CC2=CC(=O)C(C)(OC(=O)c3cnc4ccccc4n3)C(=O)C2=CN1CCc1c[nH]c2ccccc12 (stereo not given) 4.29%, COC/C=C/C1=CC2=CC(=O)C(C)(OC(=O)c3cnc4ccccc4n3)C(=O)C2=CN1C1CC1 (stereo not given) -0.336%, CCN1C(=O)N[C@@H](c2cccc(F)c2)C(C(=O)OC)=C1C 3.24%

— PubChem BioAssay (NCATS)
